Six compounds from PubChem BioAssay (EPA / NIEHS) can be followed below.

Results filed as inconclusive are left out. Activity calls are given as the source filed them. Rule for the calls, unless noted: active = hit-call score of the fitted dose curve at least 0.9, where 1 is the maximum; inactive = score below 0.9.

Read-out in assay [1]: Monocyte Chemoattractant Protein-1 (MCP1), CCL2 (gene 6347)
As to the kind of experiment: BSK_SAg_MCP1: BioMAP Diversity Plus: SAg Assay for Monocyte Chemoattractant Protein-1 (MCP1) Biomarker Activity (AID 2283090). The following applies: primary human HUVEC with PBMC; actives raise or lower the signal. In outline:
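MCP-1 levels in the endothelial–PBMC SAg co-culture were quantified by ELISA at 24 h post-dosing; both increases and decreases versus DMSO scored. Cytotoxicity monitored by SRB total protein in parallel cultures.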

Read-out in assay [2]: E-selectin (Homo sapiens) (UniProt P16581)
As to the kind of experiment: BSK_SAg_Eselectin: BioMAP Diversity Plus: SAg Assay for Eselectin Biomarker Activity (AID 2283091). The following applies: primary human HUVEC with PBMC; actives raise or lower the signal. In a few lines:
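Primary human endothelial cells and peripheral blood mononuclear cells were co-cultured and exposed to chemical for 24 hours. E-selectin levels were then quantified by ELISA, with bidirectional curve fitting normalised to DMSO controls.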

Read-out in assay [3]: Monokine induced gamma interferon (MIG), CXCL9 (gene 4283)
In words: BSK_SAg_MIG: BioMAP Diversity Plus: SAg Assay for Monokine induced gamma interferon (MIG) Biomarker Activity (AID 2283092). Particulars: primary human HUVEC with PBMC; actives raise or lower the signal. In a few lines:
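ELISA readout of MIG/CXCL9; primary human umbilical vein endothelial cells co-cultured with peripheral blood mononuclear cells; 24 h post-dose; gain/loss fit vs DMSO baseline.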

Assay [4] in a line: BSK_SAg_PBMCCytotoxicity: PBMC Cytotoxicity Assessment in the BioMAP Diversity Plus: SAg Assay (AID 2283093).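 For AC50: PBMC superantigen activated with SEB plus TSST-1 one hour after compound addition.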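 Note: PBMC viability measured as Alamar Blue reduction fluorescence at 546/580 nm; fitted both ways against DMSO so a hit may be loss or gain of signal.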 Particulars: primary human HUVEC with PBMC. In outline: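 HUVEC/PBMC co-culture; PBMC exposed to chemical 1 h before SEB and TSST-1 activation (20 ng/mL each), incubated 90 h, then Alamar Blue 6 h, fluorescence 546/580 nm. Bidirectional fit versus DMSO baseline.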
The nature of assay [5]: BSK_SAg_Proliferation: Cell Proliferation Assessment in the BioMAP Diversity Plus: SAg Assay (AID 2283095). Particulars: primary human HUVEC with PBMC. In a few lines: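 Human umbilical vein endothelial cells co-cultured with PBMC; sulforhodamine B total-protein staining (0.1% SRB after 10% TCA fixation, absorbance 560 nm) at 96 h in sub-confluent culture. Fitted bidirectionally against DMSO.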

The target in assay [6] is human CYP2A6, CYP2A6 (gene 1548) (UniProt P11509). In words: NVS_ADME_hCYP2A6: NovaScreen (NVS) CYP450-related Enzyme Activity (ADME) Assay for human CYP2A6 (AID 2283099; active = hit-call score of the fitted dose curve at least 0.9, where 1 is the maximum). In outline: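 Recombinant human CYP2A6 from insect cells was incubated with chemical for 0.5 h and activity read by fluorescence. Single-concentration duplicates at 10 uM preceded concentration-response testing to 20 uM, with activity referenced to acetonitrile.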

Assay [7] concerns the target human CYP1A1, CYP1A1 (gene 1543) (UniProt P04798). As to the kind of experiment: NVS_ADME_hCYP1A1: NovaScreen (NVS) CYP450-related Enzyme Activity (ADME) Assay for human CYP1A1 (AID 2283100; active = hit-call score of the fitted dose curve at least 0.9, where 1 is the maximum). In a few lines:
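Compounds first went through duplicate single-concentration testing at 10 uM against purified CYP1A1. Those passing a threshold such as 30% inhibition entered singleton dose-response, highest concentration 20 uM. Signal was fluorescence measured after 1 hour.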

Assay [8] has as its target human CYP2B6, CYP2B6 (gene 1555) (UniProt P20813). In words: NVS_ADME_hCYP2B6: NovaScreen (NVS) CYP450-related Enzyme Activity (ADME) Assay for human CYP2B6 (AID 2283101; active = hit-call score of the fitted dose curve at least 0.9, where 1 is the maximum). In outline: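 Fluorescence-based enzyme activity of recombinant human CYP2B6, measured 1 h post-dose against acetonitrile vehicle baseline. Screened at a single concentration of 10 uM in duplicate before concentration-response follow-up.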

The target in assay [9] is Cytochrome P450 2C18 (Homo sapiens) (UniProt P33260). As to the kind of experiment: NVS_ADME_hCYP2C18: NovaScreen (NVS) CYP450-related Enzyme Activity (ADME) Assay for human CYP2C18 (AID 2283103). In outline:
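Cell-free recombinant human CYP2C18 with fluorogenic substrate; fluorescence intensity read 0.5 h after dosing. Single-point screen at 10 uM in duplicate, then concentration-response up to 20 uM; loss of signal fitted against acetonitrile baseline.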

Assay [10] has as its target human CYP2C8, CYP2C8 (gene 1558) (UniProt P10632). As to the kind of experiment: NVS_ADME_hCYP2C8: NovaScreen (NVS) CYP450-related Enzyme Activity (ADME) Assay for human CYP2C8 (AID 2283104). In outline:
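Recombinant human CYP2C8 with fluorogenic substrate, 0.5 h, fluorescence intensity; signal loss fitted versus acetonitrile. Screened in duplicate at 10 uM, then actives run in concentration-response up to 20 uM.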

In assay [11] the target is human CYP2J2, CYP2J2 (gene 1573) (UniProt P51589). As to the kind of experiment: NVS_ADME_hCYP2J2: NovaScreen (NVS) CYP450-related Enzyme Activity (ADME) Assay for human CYP2J2 (AID 2283106; active = hit-call score of the fitted dose curve at least 0.9, where 1 is the maximum). In a few lines:
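Cell-free assay of recombinant CYP2J2 with a fluorogenic substrate, read 1 h after dosing; loss of signal versus acetonitrile. Primary screen at 10 uM in duplicate, then concentration-response up to 20 uM for chemicals passing threshold (e.g., 30% inhibition).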

The target in assay [12] is human CYP2C9, CYP2C9 (gene 1559) (UniProt P11712). As to the kind of experiment: NVS_ADME_hCYP2C9: NovaScreen (NVS) CYP450-related Enzyme Activity (ADME) Assay for human CYP2C9 (AID 2283108; active = hit-call score of the fitted dose curve at least 0.9, where 1 is the maximum). In outline:
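Recombinant human CYP2C9 expressed in SF9 cells, fluorogenic substrate, fluorescence read 0.75 h after dosing. Chemicals first run in duplicate at 10 uM, with actives followed in concentration series; loss of signal versus acetonitrile baseline.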

Assay [13] has as its target Cytochrome P450 3A4 (Homo sapiens) (UniProt P08684). In words: NVS_ADME_hCYP3A4: NovaScreen (NVS) CYP450-related Enzyme Activity (ADME) Assay for human CYP3A4 (AID 2283110; active = hit-call score of the fitted dose curve at least 0.9, where 1 is the maximum). In a few lines:
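Cell-free recombinant enzyme expressed in insect cells; fluorescent substrate turnover read after 0.33 h, acetonitrile as negative control. Primary screen in duplicate at 10 uM, actives then tested in concentration series.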

Assay [14] has as its target Cytochrome P450 2C19 (Homo sapiens) (UniProt P33261). In words: NVS_ADME_hCYP2C19: NovaScreen (NVS) CYP450-related Enzyme Activity (ADME) Assay for human CYP2C19 (AID 2283113; active = hit-call score of the fitted dose curve at least 0.9, where 1 is the maximum;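 for AC50: potency for inhibition seen as loss of fluorescent signal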). In outline:
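Chemicals first screened in duplicate at 10 uM against recombinant human enzyme produced in insect cells; confirmed actives then run as concentration series. Fluorogenic substrate turnover read by fluorescence after 1 h, normalised to acetonitrile.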

Read-out in assay [15]: Interleukin-8 (IL8), CXCL8 (gene 3576)
As to the kind of experiment: BSK_SAg_IL8: BioMAP Diversity Plus: SAg Assay for Interleukin-8 (IL8) Biomarker Activity (AID 2283094). The following applies: primary human HUVEC with PBMC; actives raise or lower the signal. In outline: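 Human umbilical vein endothelial cells co-cultured with PBMC, stimulated with superantigen; IL-8 measured by ELISA 24 h after chemical dosing. Bidirectional fitting versus DMSO; SRB staining in parallel cultures tracks cytotoxicity.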

Assay [16] addresses human CYP2D6, CYP2D6 (gene 1565) (UniProt P10635). As to the kind of experiment: NVS_ADME_hCYP2D6: NovaScreen (NVS) CYP450-related Enzyme Activity (ADME) Assay for human CYP2D6 (AID 2283107; active = hit-call score of the fitted dose curve at least 0.9, where 1 is the maximum). In a few lines: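 Compounds were first tested in duplicate at 10 uM against recombinant enzyme produced in insect cells, with substrate turnover measured by fluorescence after 1 hour. Decreased signal, referenced to acetonitrile vehicle, was taken as reduced enzyme activity. Active chemicals went on to concentration-response testing.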

Assay [17] deals with human CYP19A1, CYP19A1 (gene 1588) (UniProt P11511). As to the kind of experiment: NVS_ADME_hCYP19A1: NovaScreen (NVS) CYP450-related Enzyme Activity (ADME) Assay for human CYP19A1 (AID 2283098; active = hit-call score of the fitted dose curve at least 0.9, where 1 is the maximum). In a few lines:
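Recombinant enzyme in a cell-free format, read 0.5 h after dosing by fluorescence from a fluorogenic substrate. Loss of signal was fitted against acetonitrile as baseline. Primary screen in duplicate at 10 uM, actives then tested in concentration series.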

In assay [18] the target is human CYP1A2, CYP1A2 (gene 1544) (UniProt P05177). As to the kind of experiment: NVS_ADME_hCYP1A2: NovaScreen (NVS) CYP450-related Enzyme Activity (ADME) Assay for human CYP1A2 (AID 2283102; active = hit-call score of the fitted dose curve at least 0.9, where 1 is the maximum;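 for AC50: potency for inhibition since loss of fluorescence marks reduced CYP1A2 activity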). In a few lines: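 Compounds were tested at 10 uM in duplicate against recombinant CYP1A2 produced in insect cells. Enzyme activity was measured by fluorescence 0.5 h after dosing, with loss of signal versus acetonitrile control. Active compounds were re-tested in concentration series.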
Chain of human CYP1A2, CYP1A2 (gene 1544) (P05177 whole entry, looked up): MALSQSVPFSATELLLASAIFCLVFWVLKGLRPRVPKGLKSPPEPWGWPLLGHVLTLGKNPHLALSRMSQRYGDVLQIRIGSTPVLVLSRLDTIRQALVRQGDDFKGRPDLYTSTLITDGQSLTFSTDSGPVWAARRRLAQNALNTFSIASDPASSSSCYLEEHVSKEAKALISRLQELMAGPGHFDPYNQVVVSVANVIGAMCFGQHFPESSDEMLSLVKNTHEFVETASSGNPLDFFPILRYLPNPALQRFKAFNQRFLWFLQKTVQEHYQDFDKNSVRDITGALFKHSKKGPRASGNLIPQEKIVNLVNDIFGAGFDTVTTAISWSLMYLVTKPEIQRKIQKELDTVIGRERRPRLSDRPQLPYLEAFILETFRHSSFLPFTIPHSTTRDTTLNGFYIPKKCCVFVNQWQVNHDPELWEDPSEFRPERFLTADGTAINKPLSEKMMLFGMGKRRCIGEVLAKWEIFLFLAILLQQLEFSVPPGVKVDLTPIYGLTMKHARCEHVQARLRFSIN

Chain of E-selectin (Homo sapiens) (P16581 whole entry, looked up): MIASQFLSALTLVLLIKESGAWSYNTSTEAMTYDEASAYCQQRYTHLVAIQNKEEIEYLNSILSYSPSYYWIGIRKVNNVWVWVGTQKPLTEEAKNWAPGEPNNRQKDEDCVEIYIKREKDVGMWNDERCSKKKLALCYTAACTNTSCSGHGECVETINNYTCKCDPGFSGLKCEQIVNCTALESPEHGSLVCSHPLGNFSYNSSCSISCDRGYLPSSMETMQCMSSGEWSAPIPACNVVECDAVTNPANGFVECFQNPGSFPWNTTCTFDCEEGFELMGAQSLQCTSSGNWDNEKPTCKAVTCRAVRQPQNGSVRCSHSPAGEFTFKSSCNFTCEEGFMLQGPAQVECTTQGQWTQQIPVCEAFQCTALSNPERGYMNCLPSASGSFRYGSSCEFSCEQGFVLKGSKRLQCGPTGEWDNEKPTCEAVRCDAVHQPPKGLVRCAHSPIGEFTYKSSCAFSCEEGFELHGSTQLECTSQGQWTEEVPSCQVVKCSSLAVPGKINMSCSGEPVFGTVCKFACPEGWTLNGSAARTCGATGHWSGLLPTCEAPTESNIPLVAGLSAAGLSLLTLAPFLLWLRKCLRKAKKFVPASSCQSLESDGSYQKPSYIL
Chain of Cytochrome P450 2C18 (Homo sapiens) (P33260 whole entry, looked up): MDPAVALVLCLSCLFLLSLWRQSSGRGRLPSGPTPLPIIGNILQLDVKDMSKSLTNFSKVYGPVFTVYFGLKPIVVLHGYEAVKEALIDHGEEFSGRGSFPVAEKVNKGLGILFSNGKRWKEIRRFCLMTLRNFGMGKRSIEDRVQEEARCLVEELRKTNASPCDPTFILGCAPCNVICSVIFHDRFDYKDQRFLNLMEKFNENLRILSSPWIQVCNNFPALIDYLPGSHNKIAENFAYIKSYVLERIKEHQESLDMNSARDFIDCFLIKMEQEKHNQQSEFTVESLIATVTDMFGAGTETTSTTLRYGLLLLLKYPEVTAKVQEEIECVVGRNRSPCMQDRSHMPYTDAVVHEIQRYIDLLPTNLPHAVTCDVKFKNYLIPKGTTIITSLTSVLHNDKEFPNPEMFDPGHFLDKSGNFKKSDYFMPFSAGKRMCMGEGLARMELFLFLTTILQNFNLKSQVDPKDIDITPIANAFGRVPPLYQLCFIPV
Chain of human CYP2C9, CYP2C9 (gene 1559) (P11712 whole entry, looked up): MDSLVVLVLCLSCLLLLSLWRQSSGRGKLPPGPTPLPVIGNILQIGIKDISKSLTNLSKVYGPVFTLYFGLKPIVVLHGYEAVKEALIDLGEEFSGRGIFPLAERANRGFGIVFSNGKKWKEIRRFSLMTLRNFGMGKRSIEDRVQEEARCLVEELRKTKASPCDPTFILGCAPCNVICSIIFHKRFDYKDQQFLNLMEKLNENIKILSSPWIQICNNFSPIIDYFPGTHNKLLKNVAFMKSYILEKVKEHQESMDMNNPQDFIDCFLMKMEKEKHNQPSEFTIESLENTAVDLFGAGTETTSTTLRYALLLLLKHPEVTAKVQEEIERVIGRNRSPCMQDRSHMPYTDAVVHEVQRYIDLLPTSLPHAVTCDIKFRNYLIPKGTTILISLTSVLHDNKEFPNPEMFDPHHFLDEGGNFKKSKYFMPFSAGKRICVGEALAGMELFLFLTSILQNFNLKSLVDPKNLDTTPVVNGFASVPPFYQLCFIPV
Chain of human CYP2C8, CYP2C8 (gene 1558) (P10632 whole entry, looked up): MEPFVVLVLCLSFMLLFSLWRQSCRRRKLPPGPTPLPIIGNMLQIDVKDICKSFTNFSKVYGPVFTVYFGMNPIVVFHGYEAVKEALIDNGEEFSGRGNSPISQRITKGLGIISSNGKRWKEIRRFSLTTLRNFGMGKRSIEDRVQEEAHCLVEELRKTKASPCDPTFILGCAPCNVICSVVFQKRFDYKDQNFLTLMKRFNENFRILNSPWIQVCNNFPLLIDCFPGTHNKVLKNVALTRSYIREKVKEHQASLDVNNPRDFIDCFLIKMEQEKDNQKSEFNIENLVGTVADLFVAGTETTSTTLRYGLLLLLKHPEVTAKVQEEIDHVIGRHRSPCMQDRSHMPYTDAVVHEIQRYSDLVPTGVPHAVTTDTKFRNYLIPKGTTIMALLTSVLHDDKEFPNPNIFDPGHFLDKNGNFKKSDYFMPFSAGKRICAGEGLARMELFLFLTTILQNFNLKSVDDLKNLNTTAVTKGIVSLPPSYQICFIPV
Chain of Cytochrome P450 3A4 (Homo sapiens) (P08684 whole entry, looked up): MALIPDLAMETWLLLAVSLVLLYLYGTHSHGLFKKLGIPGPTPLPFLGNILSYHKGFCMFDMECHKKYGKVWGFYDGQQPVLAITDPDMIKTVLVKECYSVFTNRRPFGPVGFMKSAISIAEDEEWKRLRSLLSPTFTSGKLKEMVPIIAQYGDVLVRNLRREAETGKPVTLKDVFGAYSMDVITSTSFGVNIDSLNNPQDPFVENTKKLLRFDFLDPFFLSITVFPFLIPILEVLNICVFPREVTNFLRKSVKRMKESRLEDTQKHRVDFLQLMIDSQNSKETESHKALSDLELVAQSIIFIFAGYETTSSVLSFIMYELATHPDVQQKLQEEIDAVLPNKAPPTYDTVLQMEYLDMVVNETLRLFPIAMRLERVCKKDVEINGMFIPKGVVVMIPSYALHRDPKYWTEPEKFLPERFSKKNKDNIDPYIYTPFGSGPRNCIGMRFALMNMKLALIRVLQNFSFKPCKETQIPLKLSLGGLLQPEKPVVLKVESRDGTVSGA
Chain of human CYP1A1, CYP1A1 (gene 1543) (P04798 whole entry, looked up): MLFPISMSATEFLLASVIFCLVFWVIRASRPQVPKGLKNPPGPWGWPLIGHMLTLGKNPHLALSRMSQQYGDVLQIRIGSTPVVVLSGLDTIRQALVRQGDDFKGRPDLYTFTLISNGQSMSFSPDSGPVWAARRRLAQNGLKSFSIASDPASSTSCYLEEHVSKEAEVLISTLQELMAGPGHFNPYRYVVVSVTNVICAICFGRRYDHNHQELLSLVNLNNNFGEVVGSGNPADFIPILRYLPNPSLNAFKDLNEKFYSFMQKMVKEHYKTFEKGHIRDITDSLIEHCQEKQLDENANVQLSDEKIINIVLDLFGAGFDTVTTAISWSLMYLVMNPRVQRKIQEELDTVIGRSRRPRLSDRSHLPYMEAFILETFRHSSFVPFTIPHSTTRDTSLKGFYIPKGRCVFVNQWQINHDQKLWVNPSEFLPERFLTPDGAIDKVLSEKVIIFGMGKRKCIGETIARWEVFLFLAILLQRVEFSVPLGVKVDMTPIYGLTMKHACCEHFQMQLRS
Chain of human CYP19A1, CYP19A1 (gene 1588) (P11511 whole entry, looked up): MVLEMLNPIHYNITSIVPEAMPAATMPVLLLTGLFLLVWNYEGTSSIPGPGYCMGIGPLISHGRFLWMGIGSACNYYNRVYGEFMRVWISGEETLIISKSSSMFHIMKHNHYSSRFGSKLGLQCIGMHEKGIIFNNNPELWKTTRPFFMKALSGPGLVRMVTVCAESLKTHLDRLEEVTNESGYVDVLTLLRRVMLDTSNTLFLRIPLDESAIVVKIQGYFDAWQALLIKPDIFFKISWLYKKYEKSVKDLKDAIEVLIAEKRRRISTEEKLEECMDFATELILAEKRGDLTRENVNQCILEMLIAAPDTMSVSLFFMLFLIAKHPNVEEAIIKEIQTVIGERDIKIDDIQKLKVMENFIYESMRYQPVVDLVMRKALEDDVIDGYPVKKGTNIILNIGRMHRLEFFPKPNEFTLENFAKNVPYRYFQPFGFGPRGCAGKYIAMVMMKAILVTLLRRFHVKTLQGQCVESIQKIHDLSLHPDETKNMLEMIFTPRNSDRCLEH
Chain of human CYP2A6, CYP2A6 (gene 1548) (P11509 whole entry, looked up): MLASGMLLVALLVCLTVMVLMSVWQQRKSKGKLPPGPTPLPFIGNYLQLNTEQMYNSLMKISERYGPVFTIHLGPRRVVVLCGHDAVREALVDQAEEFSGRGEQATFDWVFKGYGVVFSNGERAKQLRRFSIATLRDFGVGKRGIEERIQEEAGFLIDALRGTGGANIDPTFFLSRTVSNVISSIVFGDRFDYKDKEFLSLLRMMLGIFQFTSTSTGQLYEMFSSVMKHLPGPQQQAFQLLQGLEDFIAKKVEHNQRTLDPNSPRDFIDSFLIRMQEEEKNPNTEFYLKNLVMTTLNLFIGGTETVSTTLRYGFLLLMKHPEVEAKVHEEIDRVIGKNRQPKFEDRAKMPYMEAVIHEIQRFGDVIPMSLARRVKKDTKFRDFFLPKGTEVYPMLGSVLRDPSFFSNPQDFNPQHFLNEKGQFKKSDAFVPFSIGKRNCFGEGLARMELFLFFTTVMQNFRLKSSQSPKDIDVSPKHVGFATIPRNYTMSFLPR

As to `OC(c1ccc(Cl)cc1)(c1cncnc1)c1ccccc1Cl` (configuration not stated), the AC50 in assay [1] was 25.5 µM (active); in assay [2], 26.5 µM (active); in assay [3], 32.9 µM (active); in [4], 3.45 µM (active); in assay [5], 11.7 µM (active); in assay [6], 2.37 µM (active). Also, the half-maximal activity concentration (AC50) in assay [7] is 8.07 µM (active); in assay [8] it was 5.75 µM (active); in assay [9], 6.02 µM (active); in [10], 10 µM (active); in assay [11], 2.26 µM (active); in assay [12], 2.35 µM (active). Moreover, the AC50 in assay [13] was 3.87 µM (active); in assay [14], 136 nM (active).
As for `COc1nc(C)nc(NC(=O)NS(=O)(=O)c2ccccc2Cl)n1`, the outcome in assay [1], in assay [2], in [3], in [4], in [15] and in [5] was inactive. In addition, the result in assay [16] was inactive.
Turning to `N#Cc1nn(-c2c(Cl)cc(C(F)(F)F)cc2Cl)c(N)c1S(=O)C(F)(F)F` (configuration not stated), the AC50 in [1] was 30 µM (active); in [2], 29.8 µM (active); in [3], 35 µM (active); in assay [4], 5.04 µM (active); in [15], 27.8 µM (active); in [5], 15.6 µM (active). For the same compound, the AC50 in assay [12] was 1.14 µM (active); in [14] it was 751 nM (active).
`C#CCOS(=O)OC1CCCCC1Oc1ccc(C(C)(C)C)cc1` (configuration not stated): the AC50 in [1] is 7.84 µM (active); in [2], 4.02 µM (active); in assay [3], 16.7 µM (active); in assay [4], 14.6 µM (active); in [15], 1.92 µM (active); in assay [5] it was 1.16 µM (active). Further, the AC50 in [9] is 10 µM (active); in assay [14], 14300 nM (active). Further, the outcome in assay [17], in assay [18], in assay [12] and in assay [13] was inactive.
On to `COC(=O)N(OC)c1ccccc1COc1ccn(-c2ccc(Cl)cc2)n1`, for which the AC50 in assay [1] is 4.97 µM (active); in [2] it was 3.97 µM (active); in [3], 11.9 µM (active); in assay [4], 0.222 µM (active); in [15] it was 2.92 µM (active); in [5] it was 3.97 µM (active). Besides, the AC50 is 1.87 µM (active) in assay [7]; 0.912 µM (active) in assay [18]; 0.784 µM (active) in [9]; 1.26 µM (active) in assay [12]; 720 nM (active) in [14]. Further, the result in assay [17] and in assay [10] was inactive.
Take `Fc1ccc(Oc2ccnc3cc(Cl)cc(Cl)c23)cc1`: the AC50 in [1] was 28.2 µM (active); in assay [2], 20.5 µM (active); in [3], 30.6 µM (active); in assay [4], 31.4 µM (active); in assay [15], 15.9 µM (active); in assay [5] it was 22.7 µM (active). Besides, in assay [18], the AC50 is 7.42 µM (active). For the same compound, the outcome in assay [14] was inactive.

In general, AC50 refers to the concentration giving half of the maximal activity seen.
